Results on eight compounds are retold here after PubChem BioAssay (NCI).

About 83,000 compounds went through this panel and 20% of them were active in at least one assay; those are over-represented in the sample as a whole.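 Each cell line was grown in a 96-well plate and treated with one concentration of compound for 48 hours. Values below 10 were considered active.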 A number with no mark means an inactive call. Activity calls are given as the source filed them.

Test systems include NCI-H23 lung; NCI-H226 lung; NCI-H322M lung; HOP-62 NSCLC; NCI-H460 lung; HOP-92 NSCLC; NCI-H522 lung; A549/ATCC NSCLC; 786-0 renal; COLO 205 colon; DU-145 prostate; K-562 leukemia; MALME-3M melanoma; MDA-MB-231 breast; RXF 393 renal; SF-268 CNS; SF-295 CNS; SF-539 CNS; UACC-257 melanoma; M14 melanoma.
Holding throughout (test): NCI-60 one-dose screen, 48 h (100 = growth as untreated, 0 = no growth, -100 = all killed)
What all share (conditions): 10 µM unless noted

With `COc1ccc(C2=NN(c3ccc(S(N)(=O)=O)cc3)C(c3ccc(Cl)cc3)C2)c(O)c1` (stereo not given), the growth with NCI-H23 lung was 63.7%; in the assay on NCI-H226 lung, 84.6%; with NCI-H322M lung it was 71.6%; with HOP-62 NSCLC, 90.2%; in the assay with NCI-H460 lung it was 45%; in the assay on HOP-92 NSCLC, 58.6%. Moreover, the growth in the assay with NCI-H522 lung is 48.8%; with A549/ATCC NSCLC it was 33%; in the assay with 786-0 renal it was 67.1%; with COLO 205 colon, 69.7%; with DU-145 prostate, 99.2%; in the assay with K-562 leukemia, 23%. The growth was 93.5% in the assay with MALME-3M melanoma; 76.5% in the assay with MDA-MB-231 breast; 45.1% with RXF 393 renal; 83.8% in the assay on SF-268 CNS; 46.3% in the assay with SF-295 CNS; 89.9% in the assay on SF-539 CNS. Further, the growth in the assay on UACC-257 melanoma was 57.3%; in the assay on M14 melanoma, 51.3%.
Regarding `CC(=O)c1cnc(-c2ccccc2)nc1CBr`, the growth with NCI-H23 lung was 87.7%; with NCI-H226 lung, 92.1%; with NCI-H322M lung, 102%; in the assay on HOP-62 NSCLC, 94.3%; in the assay with NCI-H460 lung, 98.2%; with HOP-92 NSCLC, 58.7%. Moreover, the growth with NCI-H522 lung is -23.4% (active); in the assay on A549/ATCC NSCLC, 99%; with 786-0 renal it was 86.3%; in the assay with COLO 205 colon, 36.9%; with DU-145 prostate it was 70.9%; in the assay with K-562 leukemia, 3.21% (active). The growth in the assay on MALME-3M melanoma was 55.8%; in the assay with MDA-MB-231 breast, 66.4%; in the assay with RXF 393 renal, 60%; in the assay on SF-268 CNS it was 84.8%; in the assay on SF-295 CNS, 97.8%; in the assay on SF-539 CNS, 91.6%. Further, the figures for the growth in the assay on UACC-257 melanoma and with M14 melanoma were 95.3% and 69.8%, respectively.
Regarding `O=C(/C(=C\c1c(-c2ccccc2)[nH]c2ccccc12)S(=O)(=O)c1ccccc1)c1ccccc1`, the growth in the assay with NCI-H23 lung is 47.9%; in the assay on NCI-H226 lung, 53.6%; in the assay with NCI-H322M lung, 67.6%; in the assay with HOP-62 NSCLC, 64.5%; in the assay with NCI-H460 lung it was 37.8%; in the assay on HOP-92 NSCLC, -4.34% (active). Besides, the growth was -12.2% (active) in the assay with NCI-H522 lung; 44.6% with A549/ATCC NSCLC; 68.1% in the assay with 786-0 renal; 70.8% in the assay on COLO 205 colon; 68.5% with DU-145 prostate; 8% (active) with K-562 leukemia. Also, the growth is 83.3% in the assay with MALME-3M melanoma; 49.8% with MDA-MB-231 breast; 46.7% in the assay with RXF 393 renal; 62.1% in the assay on SF-268 CNS; -6.63% (active) in the assay on SF-295 CNS; 75.4% with SF-539 CNS. Further, the growth was 32.3% in the assay with UACC-257 melanoma and 49.7% with M14 melanoma.
With `CCCCn1c(=O)c(/C=C/C(=O)/C=C/c2cc3ccccc3n(CCCC)c2=O)cc2ccccc21`, the growth was -7.39% (active) with NCI-H23 lung; -22.8% (active) in the assay on NCI-H226 lung; 49.6% with NCI-H322M lung; 49% in the assay with HOP-62 NSCLC; 5.91% (active) in the assay with NCI-H460 lung; 64.4% in the assay on HOP-92 NSCLC. Moreover, the growth in the assay on NCI-H522 lung is 5.74% (active); in the assay on A549/ATCC NSCLC it was -0.936% (active); in the assay on 786-0 renal, -63% (active); with COLO 205 colon, -22% (active); with DU-145 prostate, -7.95% (active); in the assay with K-562 leukemia, 3.37% (active). For the same compound, the growth in the assay on MALME-3M melanoma is 8.02% (active); in the assay on MDA-MB-231 breast, -18.8% (active); in the assay with RXF 393 renal it was -89.9% (active); in the assay with SF-268 CNS, 7.91% (active); in the assay with SF-295 CNS, 3.65% (active); in the assay with SF-539 CNS, -7.12% (active). Further, the growth in the assay with UACC-257 melanoma was -24% (active); with M14 melanoma, -29.9% (active).
`CN(C)C1=NCCN1`: the growth in the assay with NCI-H23 lung was 99.3%; in the assay on NCI-H226 lung, 99.4%; in the assay on NCI-H322M lung, 105%; in the assay on HOP-62 NSCLC, 107%; in the assay on NCI-H460 lung it was 110%; in the assay on HOP-92 NSCLC, 74.8%. The growth is 73.4% with NCI-H522 lung; 90% in the assay with A549/ATCC NSCLC; 89.6% in the assay on 786-0 renal; 111% in the assay with COLO 205 colon; 108% in the assay with DU-145 prostate; 95.6% in the assay with K-562 leukemia. Moreover, the growth in the assay with MALME-3M melanoma was 97.2%; with MDA-MB-231 breast it was 105%; with RXF 393 renal, 108%; in the assay with SF-268 CNS, 104%; in the assay on SF-295 CNS, 101%; in the assay on SF-539 CNS, 104%. The growth is 103% in the assay with UACC-257 melanoma and 95.7% with M14 melanoma.
Regarding `COc1cc(/C=N/Nc2nc(-c3ccc(F)cc3)c(C#N)c(N3CCOCC3)n2)ccc1O`, the growth with NCI-H23 lung was 108%; in the assay with NCI-H226 lung it was 97.8%; with NCI-H322M lung, 97.4%; with HOP-62 NSCLC, 104%; in the assay on NCI-H460 lung, 102%; in the assay with HOP-92 NSCLC, 80%. In addition, the growth in the assay on NCI-H522 lung was 99.3%; in the assay on A549/ATCC NSCLC, 89.6%; with 786-0 renal, 82%; in the assay with COLO 205 colon it was 101%; in the assay on DU-145 prostate it was 96.3%; with K-562 leukemia, 85.3%. In addition, the growth with MALME-3M melanoma was 122%; in the assay on MDA-MB-231 breast, 99.8%; with RXF 393 renal, -0.23% (active); with SF-268 CNS, 99.8%; in the assay on SF-295 CNS, 106%; with SF-539 CNS, 93.7%. Moreover, the growth in the assay on UACC-257 melanoma was 102%; in the assay on M14 melanoma, 114%.
Regarding `CC(C)NS(=O)(=O)c1cccc(-c2ccc3c(=O)n(CCCN)c4c(c3c2)C(=O)c2ccccc2-4)c1`, the growth with NCI-H23 lung was 93.4%; in the assay on NCI-H226 lung it was 93.4%; in the assay with NCI-H322M lung, 115%; with HOP-62 NSCLC, 91.9%; with NCI-H460 lung, 102%; with HOP-92 NSCLC, 105%. The growth in the assay with NCI-H522 lung was 85.3%; in the assay with A549/ATCC NSCLC, 102%; in the assay on 786-0 renal, 98%; with COLO 205 colon it was 106%; in the assay with DU-145 prostate, 107%; in the assay with K-562 leukemia, 88.3%. For the same compound, the growth in the assay on MALME-3M melanoma is 118%; with MDA-MB-231 breast, 108%; in the assay on RXF 393 renal, 109%; in the assay on SF-268 CNS, 98.2%; with SF-295 CNS, 104%; with SF-539 CNS, 104%. The growth is 110% with UACC-257 melanoma and 115% in the assay on M14 melanoma.
On to `N#CC1(C#N)C2=C(CCCC2)NC(c2c(F)cccc2Cl)C1(C#N)C#N` (stereo not given), for which the growth is 82% in the assay with NCI-H23 lung; 92.1% in the assay with NCI-H226 lung; 91.1% in the assay on NCI-H322M lung; 72.1% in the assay with HOP-62 NSCLC; 95.1% in the assay on NCI-H460 lung; 42.9% in the assay with HOP-92 NSCLC. Besides, the growth was -14.1% (active) in the assay with NCI-H522 lung; 92.6% with A549/ATCC NSCLC; 88.7% with 786-0 renal; 91.4% with COLO 205 colon; 89.7% in the assay on DU-145 prostate; 25.8% with K-562 leukemia. Also, the growth in the assay on MALME-3M melanoma is 74.7%; in the assay on MDA-MB-231 breast, 87.5%; with RXF 393 renal, 78.2%; in the assay on SF-268 CNS, 89.9%; with SF-295 CNS it was 81.3%; with SF-539 CNS, 50.1%. The growth with UACC-257 melanoma is 75.2%; in the assay with M14 melanoma, 49.5%.
